From ChEMBL document CHEMBL3988442, “University of Dundee, Small-Polar-MMV Screening Library” (2021)
The campaign covered roughly 38,000 compounds. About 1,200 (3.2%) showed an effect of 50% or more. The median lay at about -58%. Only a selection was taken, and strong results are over-represented in it overall.

tested on: Plasmodium falciparum; test: Calibr Malaria Delayed Death Assay SOP; type: functional, organism-based; design: scale not given: in the data most compounds retested in dose-response had high values; settings: concentration 4.99e-06 (unit not given; other assays of the set use mol/L)

Row | SMILES | Percent Effect [%]
1 | C[C@@H]1CN(C2(C(=O)N3CCNCC3)Cc3ccccc3C2)C[C@H](C)O1 | 61.74
2 | O=C(O)C(F)(F)F.c1cnc(NC2COC3(CCN(Cc4ccoc4)CC3)C2)nc1 (stereo unspecified) | -27.43
3 | Cc1ccc(N2CCCC(c3[nH]ncc3-c3ccccc3)C2)nn1 (stereo unspecified) | 25.38
4 | O=C(c1ccco1)N1CCC2(CCCN(c3ncc(F)cn3)C2)C1 (stereo unspecified) | -116
5 | Cc1ccc(CNC(=O)CNCC2CCN(CCO)CC2)s1 | -48.54
6 | CCc1nc(C(=O)N2CCOCC2)nn1-c1ccccc1Cl | -27.32
7 | O=C(Cn1ccc2cc(Br)ccc21)NC[C@@H]1CCCN2CCCC[C@H]12 | -18.45
8 | Cc1ccccc1N1CCN(c2nc(N(C)C)nc3c2CCNC3)CC1 | 36.34
9 | CC(C)NC(=O)N1CCC2(CC(=O)N(c3cccc(F)c3)C2)C1 (stereo unspecified) | -10.77
10 | COc1ccc(C)cc1CC(=O)N1CC[C@@]2(CCCO2)[C@@H](O)C1 | -95.97
11 | COc1ccccc1C1(CNc2cn[nH]c(=O)c2Cl)CCOCC1 | -35.38
12 | Cc1cc2nc(C(C)C)cc(N3CCC(O)CC3)n2n1 | -114.9
13 | CN(C)CCn1c2c(ccc1=O)CC(NC(=O)c1cnccn1)CC2.O=C(O)C(F)(F)F (stereo unspecified) | -12.74
14 | C[C@]1(O)CN(CCC(N)=O)CC[C@@H]1Oc1cccc(F)c1 | -45.94
15 | Cc1ccc(CN2Cc3nccn3CC(CN(C)C)C2)s1.O=C(O)C(F)(F)F.O=C(O)C(F)(F)F (stereo unspecified) | -55.03
16 | CCn1cc(CN2CCCN(C3Cc4ccccc4C3)CC2)c(C)n1 | -9.026
17 | Cc1ccccc1-c1cc(NC(=O)CC(C)C)n(CCO)n1 | -65.33
18 | CN(C)c1no[n+]([O-])c1-c1ccccc1 | -137.1
19 | Cc1nc(CN2CCCC23CCN(c2nc4ccccc4s2)CC3)co1 | 8.403
20 | CC(C)[C@H]1CN(S(=O)(=O)c2cccnc2)C[C@@H]1N | -121.7
21 | O=C(O)C(F)(F)F.O=C(O)C(F)(F)F.c1cc(CN2CCCC3(COCCN(Cc4c[nH]nn4)C3)C2)cs1 (stereo unspecified) | 27.82
22 | CN(Cc1noc2c1CCCC2)C(=O)Nc1cccc(S(N)(=O)=O)c1 | -16.52
23 | CCOc1ccnc(N2CCCN(c3nc(CC)ns3)CC2)n1 | -65.97
24 | Cc1n[nH]c(C)c1-c1cc(-c2cccc(O)c2)nc(N)c1C#N | -75.89
25 | O=C(O)C(F)(F)F.O=C(c1cnccn1)N1CCCC2(CCN(Cc3ccsc3)C2)C1 (stereo unspecified) | -36.03
26 | O=C(NCCNC1CCN(c2nccs2)CC1)c1cccs1 | -27.34

Row | SMILES | Percent Effect [%]
27 | O=C(NC1CC1)C1CCCN(c2cccc(C(F)(F)F)n2)C1 (stereo unspecified) | 11.64
28 | COc1cccc(CNCCNS(=O)(=O)Cc2ccccc2)c1 | 54.45
29 | CN(C)C(=O)CN1CCOCC2(C1)CN(c1ncc(F)cn1)CCO2.O=C(O)C(F)(F)F (stereo unspecified) | -15.1
30 | Cc1cccc(CN2C[C@@H]3CCCO[C@@H]3[C@H](Nc3ccccn3)C2)n1 | 55.52
31 | Cn1cc(CN2CC[C@@H]3[C@H]2CCC(=O)N3c2ccccc2)cn1.O=C(O)C(F)(F)F | -62.18
32 | CCC(Nc1nc(CCN)nc2ccccc12)c1cccs1 (stereo unspecified) | 62.16
33 | CCc1ccc2nc(NCC(O)CO)cc(C)c2c1 (stereo unspecified) | -100
34 | CC(C)CN1CC(C(=O)NCCOc2ccc3c(c2)OCO3)CC1=O (stereo unspecified) | -115.4
35 | Cc1ccc(C(=O)N(C)Cc2csc(C)n2)c(=O)[nH]1 | -148.4
36 | Cc1ccc2c(n1)N(CC(C)C)CCN(S(C)(=O)=O)C2.O=C(O)C(F)(F)F | -91.42
37 | CCc1nc(CN2CCCC(N(C)Cc3cnc(C)cn3)C2)no1 (stereo unspecified) | -35.57
38 | Cc1noc(C)c1CN1CC[C@H]2OCC[C@@]2(C(=O)NC2CCCC2)C1.O=C(O)C(F)(F)F | 8.677
39 | COc1cccc([C@H]2CN(C(C)=O)[C@@H]3CCN(Cc4ccsc4)C[C@H]23)c1.Cl | 72.65
40 | Cc1noc(C)c1CCC(=O)N1CCCCC1CNS(C)(=O)=O (stereo unspecified) | -22.15
41 | Cc1c(CN2CCCC(C(=O)Nc3ccccc3)C2)cc(C#N)n1C (stereo unspecified) | 39.8
42 | Cc1ccc(C(=O)Nc2nnc(CC(C)C)s2)c(-n2cnnn2)c1C | -82.26
43 | Cc1[nH]c(=O)[nH]c(=O)c1CN1CCCC(CCc2c(F)cccc2F)C1 (stereo unspecified) | -50.25
44 | CC(C)N(C)[C@@H]1CCN(Cc2ccoc2)[C@H]1Cc1ccccc1 | 9.124
45 | CC(C)OCCCNC(=O)CN1C=Nc2ccccc2S1(=O)=O | -92.03
46 | Cc1noc(C)c1-c1n[nH]c2c1CN(S(=O)(=O)c1cccs1)CC2 | -28.6
47 | Cc1nc(NC(=O)C(C)n2ncc(Br)c2C)sc1C (stereo unspecified) | -53.19
48 | O=C(NCc1ccco1)[C@@H]1CC[C@@H]2[C@@H](CCN2CC2CC2)O1.O=C(O)C(F)(F)F | 7.283
49 | CC(C)(C)c1noc(CCC(=O)N2CCN(Cc3ccc(Cl)s3)CC2)n1 | -118.6
50 | c1ccc(Cc2n[nH]c(C3CCOC3)n2)cc1 (stereo unspecified) | -53.42
51 | Cn1cc(C2CC(=O)NC23CCN(C(=O)NC2CC2)CC3)cn1 (stereo unspecified) | -54.83
52 | CCC(=O)NCC(=O)N(C)C(c1ccc(Cl)cc1)c1cccnc1 (stereo unspecified) | -30.63

Row | SMILES | Percent Effect [%]
53 | O=C(CCNS(=O)(=O)c1ccc(F)cc1)NCc1ccoc1 | -96.77
54 | Cc1nc(C)c(C(=O)Nc2cnn(CC(=O)NC3CCCC3)c2)s1 | -124.2
55 | CCC1CN(C(=O)c2ccccc2C(C)=O)CCN1C(C)C (stereo unspecified) | -70.36
56 | O=C1CC(N2CCN(c3ccccc3O)CC2)C(=O)N1Cc1cccs1 (stereo unspecified) | -172.2
57 | O=C1NC(c2ccccc2)=N[C@@]12CC[C@@H]1CN(Cc3ccco3)C[C@@H]12 | 17.95
58 | O=C(O)C(F)(F)F.c1ccc(C[C@H]2CN(Cc3nccs3)CC[C@@H]2OCC2CC2)cc1 | 38.1
59 | O=C(NCc1cc2n(n1)CCCNC2)C1(c2ccccc2)CCCCC1 | 72.51
60 | NC1CCCN(Cc2cccc(C(F)(F)F)c2)C1=O (stereo unspecified) | -34.65
61 | CC(NC(=O)Cn1ccc2sccc2c1=O)c1ccccc1 (stereo unspecified) | -76.67
62 | CC(=O)Nc1ccc2nc(-c3nccn3C[C@@H]3CCCO3)ccc2c1 | -89.17
63 | CN(Cc1ccco1)[C@@H]1CN(Cc2ccccn2)C[C@@H]2CCCO[C@@H]21.O=C(O)C(F)(F)F.O=C(O)C(F)(F)F.O=C(O)C(F)(F)F | 29.58
64 | COCCN1CC[C@@H](OC)[C@@H]1Cc1ccccc1.O=C(O)C(F)(F)F | 1.708
65 | CC1CCCN(CCNC(=O)c2ccn(-c3ccc(F)cc3)n2)C1 (stereo unspecified) | 48.64
66 | Fc1ccc(CN2CCn3cc(Cn4cccn4)nc3C2)cc1.O=C(O)C(F)(F)F | 43.38
67 | COCC1CN(Cc2ccoc2)Cc2nn(CC3CC3)cc21.O=C(O)C(F)(F)F (stereo unspecified) | -62.03
68 | CC(=O)N1CCC(=O)N(C2CCCC2)Cc2ccccc21 | -73.21
69 | O=C(O)C(F)(F)F.O=C(c1cocn1)N1C[C@H]2CCC[C@@]2(COc2ccccn2)C1 | 50.75
70 | O=c1c(CN2CCCCCC2)coc(O)c1CN1CCCCCC1 | 53.69
71 | CN(C)[C@@H]1CCN(c2ncc(F)cn2)[C@H]1Cc1ccncc1.O=C(O)C(F)(F)F.O=C(O)C(F)(F)F | 27.12
72 | Cc1nc[nH]c1CN(C)CC1CCCN(CCc2ccc(Cl)cc2)C1 (stereo unspecified) | 82.22
73 | COc1cc(C(=O)NS(=O)(=O)c2cc(Cl)sc2Cl)ccc1OC(F)F | -57.9
74 | CCC1(CC)CC(=O)N(CC(O)c2cccc(F)c2)C1=O (stereo unspecified) | -47.43
75 | Cc1nc(C)n(CC2CCCN2Cc2nc(N)c3ccccc3n2)n1 (stereo unspecified) | -104.3
76 | COc1ccc(C(C)NCc2c[nH]nc2C)cc1Br.Cl (stereo unspecified) | 17.2
77 | c1cc(CNCc2ccnc(N3CCCC3)c2)c2c(c1)OCO2 | -28.94
78 | CCC[C@H]1CN(c2nc(CO)cs2)C[C@@H]1NC(=O)C1CCC1 | 1.552

Row | SMILES | Percent Effect [%]
79 | COc1cc(-c2n[nH]c(CCN)n2)cc(OC)c1OC | -46.27
80 | Cc1ncc(C(=O)N2CCCC(n3cccn3)C2)s1 (stereo unspecified) | -29.56
81 | O=C(N1CCCC1)N1CCN(Cc2cccnc2)c2ncccc2C1.O=C(O)C(F)(F)F.O=C(O)C(F)(F)F | -47.54
82 | COc1ccc(F)cc1CN1CCC(O)(CN2CCCCC2)C1 (stereo unspecified) | 69.8
83 | CC(C)NC(=O)C1CN(C(=O)CCc2ccccc2)CC12CCOCC2 (stereo unspecified) | -79.45
84 | Cc1ncc(-c2ccnc(N3CCC[C@@H]3CO)n2)c(-c2cccnc2)n1 | -29.65
85 | CCn1cc(CNCC(c2ccc(C)s2)N2CCOCC2)cn1 (stereo unspecified) | 64.77
86 | Cc1cc(=O)n2nc(Oc3cccc(I)c3)sc2n1 | 55.78
87 | Cc1csc(CNCC(C)c2nc3ccccc3o2)n1 (stereo unspecified) | -35.1
88 | CN(C)C(=O)c1nn(C)c2c1CN(Cc1cccs1)C2.O=C(O)C(F)(F)F.O=C(O)C(F)(F)F | -31.31
89 | CCC[C@H]1CN(S(=O)(=O)c2cc(C)ccc2C)C[C@@H]1N | 67.41
90 | CCOCCN1CCN(CC(O)c2cc(Cl)ccc2Cl)CC1 (stereo unspecified) | 77.57
91 | Cc1cc(C)n(CC(C)NCCN2CCc3ccccc32)n1 (stereo unspecified) | 52.4
92 | CCN1CCC(CNCc2c[nH]nc2C(C)(C)C)C1.Cl (stereo unspecified) | -150.6
93 | CCOC(=O)[C@H]1[C@@H](O)C(=O)N(C)C12CCN(C(=O)C(CC)CC)CC2 | -15.32
94 | O=C(N1CCCC1)N1CCC2(CCCN(CCOc3ccccc3)C2)C1.O=C(O)C(F)(F)F (stereo unspecified) | -4.272
95 | Cc1ccccc1-n1cc(-c2ccnc(NC(CO)C(C)C)n2)cn1 (stereo unspecified) | 25.15
96 | CN(CC(=O)Nc1cccc(F)c1)Cc1nc(N)nc(N(C)C)n1 | -117.7
97 | Cc1noc(C)c1C(=O)N1CCC2(CC(N(C)c3ccncn3)C2)C1 (stereo unspecified) | -76.24
98 | CC1CN(CC2CCCC2)CCN1c1ccc2nncn2n1 (stereo unspecified) | 68.96
99 | N#Cc1ccc(F)c(CNC(=O)NC(CO)c2ccccc2)c1 (stereo unspecified) | -103.2
100 | O=C(Nc1cccc(OCC(F)F)n1)c1ccncc1F | -156.1
101 | COCc1cc(O)nc(C2CCCN(Cc3cccc(OC)c3)C2)n1 (stereo unspecified) | -102.5
